Records with an inconclusive call do not appear. The source made the active and inactive calls. How the source made its calls, unless noted: active means hit-call score of the fitted dose curve at least 0.9, where 1 is the maximum; inactive means score below 0.9.
Experiments:
[1] = BSK_BT_PBMCCytotoxicity: PBMC Cytotoxicity Assessment in the BioMAP Diversity Plus: BT Assay (AID 2284225); conditions: primary human B cells with PBMC;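 further: PBMC viability measured by Alamar Blue dye reduction fluorescence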
Procedure, shortened: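 Viability by Alamar Blue reduction (6 h, ex/em 546/580 nm) after 90 h culture of SEB/TSST-1-activated PBMC (20 ng/mL each) given compound 1 h before activation. DMSO served as baseline for curve fitting.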

[2] = read-out: Secreted IgG (sIgG), gene 3500; test: BSK_BT_sIgG: BioMAP Diversity Plus: BT Assay for Secreted IgG (sIgG) Biomarker Activity (AID 2284226); conditions: primary human B cells with PBMC
Procedure, shortened: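 Cells (B cells with peripheral blood mononuclear cells) are dosed, cultured 24 h, then supernatant IgG is measured by ELISA. DMSO serves as negative control; curves are fitted for signal increase.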

[3] = BSK_BT_Bcell_Proliferation: Viability Assessment in the BioMAP Diversity Plus: BT Assay for B cell Proliferation (AID 2284227); conditions: primary human B cells with PBMC
Procedure, shortened: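 SRB-based protein staining (0.1% SRB after 10% TCA fixation, 560 nm) quantifies proliferation in human B cells co-cultured with PBMC, 72 h post-dosing, with signal gain scored relative to DMSO negative control.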

[4] = read-out: Interleukin 6 (IL6), IL6 (gene 3569); test: BSK_BT_xIL6: BioMAP Diversity Plus: BT Assay for Interleukin 6 (IL6) Biomarker Activity (AID 2284228); conditions: primary human B cells with PBMC
Procedure, shortened: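 B cells and peripheral blood mononuclear cells (human primary co-culture) were dosed with chemical, and after 24 h IL-6 released into the medium was measured by Luminex xMAP. Responses were analysed as gain of signal over DMSO control.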

[5] = read-out: Interleukin 17A (IL17A), IL17A (gene 3605); test: BSK_BT_xIL17A: BioMAP Diversity Plus: BT Assay for Interleukin 17A (IL17A) Biomarker Activity (AID 2284229); conditions: primary human B cells with PBMC
Procedure, shortened: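 Secreted IL-17A was the measured endpoint, read by Luminex xMAP multiplex in supernatants of a human B cell/PBMC co-culture harvested 24 h after chemical dosing. Signal increase relative to DMSO defined activity.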

[6] = read-out: Vascular cell adhesion molecule 1 (VCAM1), VCAM1 (gene 7412); test: BSK_MyoF_VCAM1: BioMAP Diversity Plus: MyoF Assay for Vascular cell adhesion molecule 1 (VCAM1) Biomarker Activity (AID 2284231); conditions: primary human lung fibroblasts
Procedure, shortened: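 ELISA read-out of VCAM-1 on human lung fibroblasts 24 h after chemical treatment, with positive-direction curve fitting relative to DMSO controls. Parallel cultures were stained with sulforhodamine B for total protein to flag overt cytotoxicity.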

[7] = read-out: Collagen I, COL1A1 (gene 1277); test: BSK_MyoF_CollagenI: BioMAP Diversity Plus: MyoF Assay for Collagen I Biomarker Activity (AID 2284238); conditions: primary human lung fibroblasts
Procedure, shortened: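 Lung fibroblasts (human primary) dosed, 24 h; Collagen I by ELISA; positive-direction fit vs DMSO control. Parallel SRB total-protein staining (0.1% SRB, 10% TCA fixation, 560 nm) flags overt cytotoxicity.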

[8] = read-out: Collagen III, COL3A1 (gene 1281); test: BSK_MyoF_CollagenIII: BioMAP Diversity Plus: MyoF Assay for Collagen III Biomarker Activity (AID 2284239); conditions: primary human lung fibroblasts
Procedure, shortened: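 ELISA read-out of collagen III from human lung fibroblasts after 24 h of chemical treatment. The DMSO control served as negative control and baseline, with values fitted in the positive direction.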

[9] = TAMU_HCS_1.5hr_SingleDonor1434_Cytotoxicity: Cytotoxicity Assessment using High-content Screening (HCS) Fluorescent Imaging for the Texas A&M University (TAMU) 1.5-hr Human Induced Pluripotent Stem Cell (iPSC)-derived Cardiotoxicity Assay (AID 2284234; active means hit-call score of the fitted dose curve at least 0.9, where 1 is the maximum)
Procedure, shortened: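 Nuclear counts from Hoechst 33342 imaging define cytotoxicity here, with EC10 (10% cell-count loss relative to DMSO) as point of departure. iPSC cardiomyocytes received 0.2-100 uM test chemical in 0.5% DMSO for 1.5 h at 37 C.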

[10] = TAMU_PeakParms_SingleDonor1434_QT: Texas A&M University (TAMU) 1.5-hr Human Induced Pluripotent Stem Cell (iPSC)-derived Cardiomyocytes Calcium (Ca+2) Flux Assay for Cardiotoxicity: QT (decay-rise ratio) (AID 2284235; active means hit-call score of the fitted dose curve at least 0.9, where 1 is the maximum)
Procedure, shortened: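 Decay/rise ratio of calcium-flux fluorescence scored after 90 min exposure (37C) of donor 1434 iPSC cardiomyocytes to 0.2–100 uM (0.5% DMSO). Beat-cessation and severe-notch points removed; POD is EC05, a 5% rise over DMSO.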

[11] = CCTE_Mundy_HCI_hNP1_Casp3_7: CCTE's Caspase-Glo 3/7 Assay in human neuroprogenitor cells for Apoptosis, Mundy Lab (AID 2284240)
Procedure, shortened: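 Apoptosis is scored by activated caspase-3/7 luminescence in WA09-derived neural progenitor cells, measured 26.5 h after chemical dosing. Values represent gain of signal relative to DMSO vehicle.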

SMILES: CCNc1nc(NC(C)(C)C)nc(SC)n1
- outcome [1]: inactive
- AC50 [2]: 26.7 µM (active)
- outcome [3]: inactive
- outcome [4]: inactive
- outcome [5]: inactive
- AC50 [6]: 20 µM (active)
- outcome [7]: inactive
- outcome [8]: inactive

SMILES: O=[N+]([O-])c1ccc2c3c(cccc13)CC2
- outcome [1]: inactive
- outcome [2]: inactive
- outcome [3]: inactive
- AC50 [4]: 20 µM (active)
- outcome [5]: inactive
- outcome [6]: inactive
- outcome [7]: inactive
- outcome [8]: inactive

SMILES: COP(=S)(OC)Oc1ccc(S(=O)(=O)N(C)C)cc1
- outcome [1]: inactive
- AC50 [2]: 9.48 µM (active)
- outcome [3]: inactive
- outcome [4]: inactive
- outcome [5]: inactive
- outcome [6]: inactive
- outcome [7]: inactive
- outcome [8]: inactive

SMILES: O=Cc1cccc(Oc2ccccc2)c1
- outcome [1]: inactive
- outcome [2]: inactive
- outcome [3]: inactive
- AC50 [4]: 5.07 µM (active)
- outcome [5]: inactive
- outcome [6]: inactive
- outcome [7]: inactive
- outcome [8]: inactive

SMILES: OCc1ccco1
- outcome [1]: inactive
- AC50 [2]: 26.1 µM (active)
- AC50 [3]: 26.7 µM (active)
- outcome [4]: inactive
- outcome [5]: inactive
- outcome [6]: inactive
- outcome [7]: inactive
- outcome [8]: inactive

SMILES: BrCCBr
- outcome [1]: inactive
- outcome [2]: inactive
- outcome [3]: inactive
- outcome [4]: inactive
- outcome [5]: inactive
- outcome [6]: inactive
- outcome [7]: inactive
- outcome [8]: inactive

SMILES: Oc1ccc(-c2ccccc2)cc1
- outcome [1]: inactive
- outcome [3]: inactive
- outcome [4]: inactive
- outcome [5]: inactive
- outcome [6]: inactive
- outcome [7]: inactive
- AC50 [8]: 0.414 µM (active)

SMILES: COC[C@H](C)N(C(=O)CCl)c1c(C)csc1C
- outcome [1]: inactive
- outcome [2]: inactive
- outcome [3]: inactive
- outcome [4]: inactive
- outcome [5]: inactive
- outcome [6]: inactive
- outcome [7]: inactive
- outcome [8]: inactive

SMILES: CC(C)(C)c1cc(O)ccc1O
- AC50 [9]: 50 µM (active)
- outcome [10]: inactive

SMILES: Oc1cccc2cccnc12
- outcome [9]: inactive
- outcome [10]: inactive

SMILES: Nc1ncc([N+](=O)[O-])s1
- outcome [1]: inactive
- outcome [2]: inactive
- outcome [3]: inactive
- outcome [4]: inactive
- outcome [5]: inactive
- outcome [6]: inactive
- outcome [7]: inactive
- outcome [8]: inactive

SMILES: CCOC(=O)/C=C(C)/C=C/C[C@@H](C)CCCC(C)C
- AC50 [1]: 23.7 µM (active)
- AC50 [2]: 20 µM (active)
- AC50 [3]: 27 µM (active)
- AC50 [4]: 20.8 µM (active)
- AC50 [5]: 20 µM (active)
- AC50 [6]: 29.2 µM (active)
- AC50 [7]: 32.5 µM (active)
- AC50 [8]: 30.6 µM (active)

SMILES: O=S(=O)(c1ccc(Cl)cc1)c1ccc(Cl)cc1
- outcome [1]: inactive
- outcome [2]: inactive
- outcome [3]: inactive
- outcome [4]: inactive
- outcome [5]: inactive
- outcome [6]: inactive
- outcome [7]: inactive
- outcome [8]: inactive

SMILES: O=C(O)C(F)(F)C(F)(F)C(F)(F)C(F)(F)C(F)(F)C(F)(F)F
- outcome [1]: inactive
- outcome [2]: inactive
- outcome [3]: inactive
- outcome [4]: inactive
- outcome [5]: inactive
- outcome [6]: inactive
- outcome [7]: inactive
- outcome [8]: inactive
- outcome [11]: inactive

SMILES: CCCCC(CC)CO[N+](=O)[O-] (centres undefined)
- outcome [1]: inactive
- outcome [2]: inactive
- outcome [3]: inactive
- outcome [4]: inactive
- outcome [5]: inactive
- outcome [6]: inactive
- outcome [7]: inactive
- outcome [8]: inactive

SMILES: ClC1=C(Cl)[C@]2(Cl)[C@H]3[C@H]([C@H]4C=C[C@H]3C4)[C@@]1(Cl)C2(Cl)Cl
- AC50 [1]: 30.5 µM (active)
- AC50 [2]: 7.53 µM (active)
- AC50 [3]: 36.3 µM (active)
- AC50 [4]: 20 µM (active)
- AC50 [5]: 24.4 µM (active)
- AC50 [6]: 3.97 µM (active)
- outcome [7]: inactive
- AC50 [8]: 5.43 µM (active)

SMILES: COP(=S)(OC)Oc1cc(Cl)c(Cl)cc1Cl
- outcome [1]: inactive
- AC50 [2]: 34.3 µM (active)
- outcome [3]: inactive
- outcome [4]: inactive
- outcome [5]: inactive
- AC50 [6]: 31.1 µM (active)
- outcome [7]: inactive
- outcome [8]: inactive

SMILES: CCCCCCCCC(=O)NCc1ccc(O)c(OC)c1
- outcome [1]: inactive
- outcome [2]: inactive
- outcome [3]: inactive
- outcome [4]: inactive
- outcome [5]: inactive
- outcome [6]: inactive
- outcome [7]: inactive
- outcome [8]: inactive

SMILES: CCOP(=S)(OCC)SCCS(=O)(=O)CC
- outcome [1]: inactive
- outcome [2]: inactive
- outcome [3]: inactive
- outcome [4]: inactive
- outcome [5]: inactive
- outcome [6]: inactive
- outcome [7]: inactive
- outcome [8]: inactive

SMILES: Nc1cccc2ccccc12
- outcome [1]: inactive
- outcome [2]: inactive
- AC50 [3]: 20 µM (active)
- outcome [4]: inactive
- outcome [5]: inactive
- outcome [6]: inactive
- outcome [7]: inactive
- AC50 [8]: 14.5 µM (active)

SMILES: C(=NC1CCCCC1)=NC1CCCCC1
- AC50 [1]: 8.8 µM (active)
- AC50 [2]: 1.82 µM (active)
- AC50 [3]: 5.75 µM (active)
- AC50 [4]: 9.07 µM (active)
- AC50 [5]: 6.39 µM (active)
- AC50 [6]: 11.8 µM (active)
- AC50 [7]: 5.82 µM (active)
- AC50 [8]: 7.83 µM (active)

SMILES: COc1cc(OC)nc(NC(=O)NS(=O)(=O)c2ncccc2C(=O)N(C)C)n1
- outcome [1]: inactive
- outcome [2]: inactive
- outcome [3]: inactive
- outcome [4]: inactive
- outcome [5]: inactive
- outcome [6]: inactive
- outcome [7]: inactive
- outcome [8]: inactive
